S1P4 antag: human S1P4 receptor antagonism. O95977. S1P4-expressing cells, antagonist mode, reporter read-out. inhibition, % at 4.98 µM. 220,000 tested, 0.26% active; in the data active means inhibition above about 29%;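 further: 0% = wells stimulated with agonist and 100% = vehicle wells without agonist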
Target sequence (O95977 whole entry, looked up): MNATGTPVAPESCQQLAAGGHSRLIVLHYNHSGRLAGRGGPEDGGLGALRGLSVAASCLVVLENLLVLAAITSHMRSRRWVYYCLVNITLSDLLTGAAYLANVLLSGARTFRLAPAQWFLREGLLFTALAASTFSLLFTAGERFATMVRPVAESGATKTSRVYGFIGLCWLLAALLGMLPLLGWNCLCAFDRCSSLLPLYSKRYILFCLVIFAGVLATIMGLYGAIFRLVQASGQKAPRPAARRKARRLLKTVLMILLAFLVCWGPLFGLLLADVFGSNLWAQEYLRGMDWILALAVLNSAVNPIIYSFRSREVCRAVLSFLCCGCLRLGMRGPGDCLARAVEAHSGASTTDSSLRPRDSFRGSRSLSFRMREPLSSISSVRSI
Hsp70 activator: switches on Hsp70 transcription; HeLa Hsp70 promoter luciferase reporter, luminescence; scaled: vehicle 0, proteasome-inhibitor control 100%; activation, % at 10 µM; 200,000 tested, 0.04% active; AID 1203;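 active means activation above the mean across all tested compounds plus 3 SD, cutoff set per campaign, cut at about 5.5% in these data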;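 further: 100% = MG132 at 30 µM as the positive control and 0% = DMSO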
CHOP inhibitor: CHOP inhibition in unfolded protein response. AID 2732. inhibition, % at 10 µM. CHO-K1 CHOP-promoter luciferase, tunicamycin-induced, 15-18 h. 220,000 tested, 3.8% active;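 active means compounds that reduced the stress-induced luciferase reporter signal by more than about 70% of percent inhibition, limit read from the data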;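 further: 0% = tunicamycin plus vehicle and 100% = wells without tunicamycin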
S1P4 agonist: activates the human S1P4 receptor; O95977; S1P4-expressing cell line, agonist reporter assay; activation, % at 4.98 µM; 220,000 tested, 0.35% active; AID 1509; in the data active means activation above about 11%;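 further: 0% = DMSO vehicle and 100% = reference agonist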
Hsp70 act DR: activates Hsp70 transcription in dose response | shares compounds with Hsp70 activator | HeLa hsp70.1pr-luc reporter, luciferase luminescence | calls only at 99 µM | 70 tested, 10% active | AID 1252;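 active means over 50% activation at some tested dose; inactive means under 50% activation at every tested dose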
S1P4 ag conf: confirmation of human S1P4 receptor agonists. shares compounds with S1P4 agonist. S1P4 agonist cell-based reporter assay. activation, % at 4.98 µM. 740 tested, 7% active. AID 1523; in the data active means activation above about 12%;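 further: 0% = vehicle and 100% = full reference agonist response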
S1P1 ag: human S1P1 agonism as S1P4 agonist counter-screen. shares compounds with S1P4 agonist. S1P1 agonist cell-based assay, activation. activation, % at 4.98 µM. 740 tested, 4% active. AID 1563; in the data active means activation above about 21%;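 further: 0% = vehicle wells and 100% = reference agonist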
S1P4 antag cf: confirmation of human S1P4 receptor antagonists | shares compounds with S1P4 antag | S1P4-expressing cell line, antagonist mode, reporter read-out | inhibition, % at 4.98 µM | 520 tested, 71% active | AID 1524; in the data active means inhibition above about 30%
S1P1 antag: human S1P1 antagonism as S1P4 antagonist counter-screen; AID 1564; inhibition, % at 4.98 µM; cell-based S1P1 antagonist counterscreen, inhibition; shares compounds with S1P4 antag; 520 tested, 37% active; in the data active means inhibition above about 40%;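 further: receptor stimulated with S1P near its EC80; 0% = agonist stimulated wells and 100% = vehicle only wells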
CHOP confirm: confirmation of CHOP induction inhibitors; CHO-CHOP promoter luciferase reporter, tunicamycin-induced, luminescence; shares compounds with CHOP inhibitor; inhibition, % at 10 µM; 2,100 tested, 45% active;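 active means mean of three repeat readings of reporter signal inhibition above a set limit, cut at about 70% in these data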;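 further: 0% = tunicamycin plus vehicle and 100% = wells lacking tunicamycin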
* = called active by the depositor; i = inactive; · = not tested or not shown; + = active, no number; ! = a repeat was not active. In the library only some 4.2% were active in any assay of this set; here they are far more common.

SMILES	S1P4 antag	Hsp70 activator	CHOP inhibitor	S1P4 agonist	S1P4 ag conf	S1P1 ag	others
OCC(O)C1OC(Nc2ccc(Cl)cc2)C(O)C1O (stereo unspecified)	22.6	·	2.7	71.5*	-0.9	10.5
Cc1sc(NC(=O)/C=C/C(=O)O)c(C(N)=O)c1-c1ccc(C(C)(C)C)cc1	0.4	-0.4	-7.7	-0.6	·	·
CCOC(=O)c1cccc(NC(=O)COC)c1	-8.8	-0.4	16.8	-0.4	·	·
COc1ccc(OC)c(/C(O)=C/C(=O)C(=O)Nc2cc(C)ccc2OC)c1	17.9	-0.1	1.5	-1.7	·	·
O=C(OCn1ncc(Cl)c(Cl)c1=O)c1ccc(F)cc1	-18.0	13.0*	106.5*	-5.1	·	·	Hsp70 act DR=i;CHOP confirm=122.9*
Cc1noc(C)c1C(=O)N1CCC(CO)(Cc2ccccc2)CC1	-1.6	0.3	21.0	3.6	·	·
COc1cc(/C=C/c2noc(-c3ccccc3O)n2)cc(OC)c1OC	-3.5	0.3	53.9	0.9	·	·
CCOC(=O)c1sc(NC(=O)CSc2nc3c(cc2C#N)CCC3)c(C#N)c1C	-8.6	-0.1	·	-1.3	·	·
Cc1c(C(=O)NN)nn(-c2ccc(Cl)cc2)c(=O)c1C#N	-19.3	-0.3	16.1	1.4	·	·
CN(C(=S)NC(=O)Cc1ccccc1)c1ccccc1	-26.9	0.0	-22.7	12.8*	-2.0	-3.0
Nc1nonc1NC(=O)CSc1ncccc1C(=O)O	1.0	-0.3	-11.5	44.8*	-2.1	-1.2
COc1ccc(C(=O)Nc2nc(N)n(-c3ccccc3)n2)cc1	-11.2	-0.5	11.2	41.7*	-3.0	-8.6
COc1ccc(OCC(=O)Nc2ccc3c(c2)nc(CCN2CCOCC2)n3C)cc1	-4.4	-0.2	3.6	-1.0	·	·
COc1cccc2[nH]c3c(N4CCCCC4)ncnc3c12	2.4	-0.5	-2.1	0.4	·	·
C/C(=N\Nc1ccc(C(=O)c2c(C)cc3ccccn23)cc1[N+](=O)[O-])c1ccc(O)cc1	6.7	·	47.1	-1.8	·	·
COC(=O)c1sc(-c2ccc(Cl)cc2)cc1NC(=O)CSCC(=O)O	7.0	·	26.0	0.5	·	·
COc1ccccc1OCC(=O)N(Cc1nc(-c2ccc(Cl)cc2)no1)C(C)C	-3.9	-0.2	43.1	-0.7	·	·
Cc1cc(Cl)n2c(nc3ccccc32)c1C#N	44.5*	9.7*	108.2*	5.0	·	·	Hsp70 act DR=i;S1P4 antag cf=108.0*;S1P1 antag=69.4*;CHOP confirm=132.9*
N#Cc1c(-n2cccc2C=O)sc2c1CCCC2	-12.3	-0.4	24.1	18.6*	14.4*	-4.0
COc1cc(OC)nc(-n2ncc(Br)c(Br)c2=O)n1	11.2	30.4*	111.0*	-0.3	·	·	Hsp70 act DR=+;CHOP confirm=118.5*
CCOC(=O)C/C(C)=N/NC(=O)COc1ccccc1C	-16.7	-0.5	10.1	88.9*	-1.2	-1.6
COc1ccc(-c2csc(NNC3=NCCCCC3)n2)cc1	7.1	0.1	46.0	4.8	·	·
O=C1/C(=C/c2ccncc2)CCc2ccccc21	14.3	·	8.2	-0.6	·	·
CCC(C(=O)OCC(=O)Nc1c(Cl)cccc1Cl)c1ccccc1 (stereo unspecified)	12.4	-0.1	21.8	15.4*	-0.9	-2.7
CCNc1nc2nc3ccc(C)cn3c(=O)c2cc1C(=O)NCC1CCCO1 (stereo unspecified)	-23.0	0.3	-20.2	12.9*	2.3	8.4
SMILES	S1P4 antag	Hsp70 activator	CHOP inhibitor	S1P4 agonist	S1P4 ag conf	S1P1 ag	others
c1ccc(CC2CCCNC2)cc1 (stereo unspecified)	-4.1	0.1	-13.0	49.4*	0.6	8.9
C=CS(=O)(=O)c1ccc(Oc2ccc(S(=O)(=O)C=C)cc2)cc1	25.6	48.4*	·	-2.1	·	·	Hsp70 act DR=i;CHOP confirm=119.6*
O=C(Nc1cccc(-c2nc3cccnc3s2)c1)c1cccnc1Cl	-12.3	·	19.9	1.0	·	·
CC(C)c1nc(SCC(=O)Nc2ccc([N+](=O)[O-])cc2Br)n[nH]1	-11.4	0.0	22.3	67.9*	-2.2	2.9
CNS(=O)(=O)c1ccc(NC(=O)c2ccccn2)cc1	8.7	-0.1	5.7	70.3*	-0.7	-2.9
CCCCNC(=O)C1CC(c2c(Cl)cccc2Cl)=NO1 (stereo unspecified)	-18.9	-0.3	13.6	13.0*	-2.1	-1.3
O=C1/C(=C/c2ccncc2)CCC/C1=C\c1ccncc1	83.2*	209.8*	98.2*	-0.8	·	·	Hsp70 act DR=+;S1P4 antag cf=98.9*;S1P1 antag=5.2;CHOP confirm=78.4*
O=C(N/N=C/c1cccc(C(F)(F)F)c1)c1cc2c(s1)-c1ccccc1CC2	-16.2	-0.2	66.0	44.9*	-0.8	1.4
COc1ccc(/C=C/C(=O)Nc2ccc(OC)nc2)cc1	11.4	-0.6	3.1	2.8	·	·
COCCSc1nc(N)c(NC(=O)c2ccc(OC)cc2)c(=O)[nH]1	-7.0	-0.1	10.1	11.9*	-2.4	-4.0
O=[N+]([O-])c1ccccc1C1Nc2cccc3cccc(c23)N1	59.4*	29.8*	106.2*	-2.2	·	·	Hsp70 act DR=i;S1P4 antag cf=-0.2;S1P1 antag=-40.6;CHOP confirm=12.0
COc1ccc(N2CCN(C(=O)NCc3ccc(OC)c(Cl)c3)CC2)cc1	-4.2	0.1	7.1	15.7*	-2.4	-11.3
Oc1ccccc1C1Nc2cccc3cccc(c23)N1	-30.2	-0.1	26.2	1.6	·	·
CCc1nnc(NC(=O)CSc2nnc(-c3ccccc3O)o2)s1	0.9	-0.2	-3.8	-0.1	·	·
CCOc1cc(/C=N\NC(=O)c2ccc(NC(=O)C(C)(C)C)cc2)ccc1OC(=O)c1cccc(C)c1	-12.8	-0.3	34.5	2.3	·	·
CCOc1ccc(-c2cc3nc(C4CCN(C(=O)OC(C)(C)C)CC4)c(C(=O)O)cn3n2)cc1	2.4	0.1	17.4	126.0*	-1.9	-8.1
Cc1cccc(N(CC(=O)Nc2c(C)n(C)n(-c3ccccc3)c2=O)S(C)(=O)=O)c1C	-5.5	-0.5	1.3	1.6	·	·
C/C(CC(=O)Nc1ccc(OCc2ccccc2)cc1)=N\NC(=O)C(=O)Nc1cccc(C)c1	5.5	-0.2	93.9*	19.0*	-2.2	-5.0
Cc1cc(C)cc(NC(=O)CSc2nnc(-c3ccc(S(=O)(=O)N4CCCC4)cc3)o2)c1	-13.5	-0.3	4.5	11.1*	-2.8	-6.4
CCC(=O)c1ccc(OCC(=O)c2ccc3c(c2)NC(=O)CO3)cc1	-4.6	·	13.8	-0.8	·	·
CC(C)(C)C1=CC(=Nc2ccccc2N)C=C(C(C)(C)C)C1=O	-1.7	-0.4	-29.1	2.5	·	·
CCc1sc(NC(C)=O)nc1-c1ccccc1	-18.8	0.1	13.1	1.2	·	·
O=[N+]([O-])c1ccc(CCNc2cccc3ccccc23)c([N+](=O)[O-])c1	-3.6	0.9	14.7	3.3	·	·

High-throughput results deposited in PubChem BioAssay by several laboratories.
